Test results from the supplement of paper PMC10503962.

These compounds were tested on Trichuris muris adult worms (assay: mean motility score (Paragon pixel variance) of adult worms (arbitrary units); higher = more motile worms, i.e. less anthelmintic effect; extreme values may be limits of the assay). Details: 100 µM; 24 h.
Procedure: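 Primary ex vivo screen of 409 approved drugs against adult Trichuris muris worms: one worm per well in RPMI-1640 with penicillin/streptomycin, 100 µM drug in 1% DMSO, 37 °C, 5% CO2 for 24 h. Motility was recorded with INVAPP (200-frame movies) and scored with the Paragon pixel-variance algorithm. Values are means of triplicate wells run on three occasions; levamisole was the positive control and DMSO the negative control.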

Going from `CC/C(=C(/CC)c1ccc(O)cc1)c1ccc(O)cc1` [diethylstilbestrol] to `CC(CCc1ccc(O)cc1)NCCc1ccc(O)c(O)c1` (stereo not given) [dobutamine], the mean motility score rises from 0 to 2870.

Compared with `O=C1O[C@H](CO)[C@@H](O)[C@H](O)[C@H]1O` [gluconolactone], `Nc1ncnc2c1ncn2[C@@H]1O[C@H](COP(=O)(O)O)[C@@H](O)[C@H]1O` [adenosine phosphate] is higher in mean motility score: 2100 for the first, 4280 for the second.

Going from `Nc1ccc(S(N)(=O)=O)cc1` [sulfanilamide] to `Cc1nnc(NS(=O)(=O)c2ccc(N)cc2)s1` [sulfamethizole], the mean motility score rises from 2370 to 3570.

Going from `COCCCC/C(=N\OCCN)c1ccc(C(F)(F)F)cc1` [fluvoxamine] to `O=C(CCCN1CCC(O)(c2ccc(Cl)cc2)CC1)c1ccc(F)cc1` [haloperidol], the mean motility score rises from 2670 to 2820.

First: CC(C)(F)C[C@H](N[C@@H](c1ccc(-c2ccc(S(C)(=O)=O)cc2)cc1)C(F)(F)F)C(=O)NC1(C#N)CC1 [odanacatib]
Second: Cc1ccc(S(=O)(=O)O)cc1.Clc1cccc(Cl)c1NC1=NCCN1 [clonidine p-toluenesulfonic acid]
The mean motility score of the first is lower: 3560 for the first, 3620 for the second.

Going from `Nc1ccc(C(=O)O)c(O)c1` [aminosalicylic acid] to `N[C@@H](Cc1c[nH]c2ccc(O)cc12)C(=O)O` [oxitriptan], the mean motility score falls from 4450 to 3310.

First: C[C@]12C=CC(=O)C=C1CC[C@@H]1[C@@H]2[C@@H](O)C[C@@]2(C)[C@H]1CC[C@]2(O)C(=O)CO [prednisolone]
Second: CCCC(=O)O[C@]1(C(=O)COC(C)=O)CC[C@H]2[C@@H]3C[C@H](F)C4=CC(=O)C=C[C@]4(C)[C@@]3(F)[C@@H](O)C[C@@]21C [difluprednate]
The mean motility score of the first is lower: 659 for the first, 3520 for the second.

First: CN1CCC(=C2c3ccccc3C=Cc3ccccc32)CC1 [cyproheptadine]
Second: CN1C(C(=O)Nc2ccccn2)=C(O)c2ccccc2S1(=O)=O [piroxicam]
The mean motility score of the first is lower: 417 for the first, 2510 for the second.

Compared with `CCc1nc(N)nc(N)c1-c1ccc(Cl)cc1` [pyrimethamine], `Cl.Nc1c2c(nc3ccccc13)CCCC2` [tacrine hydrochloride] is lower in mean motility score: 2930 for the first, 2770 for the second.

First: CN(C)CCOC(=O)C(c1ccccc1)C1(O)CCCC1 (stereo not given) [cyclopentolate]
Second: Cc1c(N(C)C)c(=O)n(-c2ccccc2)n1C [aminopyrine]
The mean motility score of the first is higher: 2640 for the first, 2250 for the second.

Compared with `CCn1cc(C(=O)O)c(=O)c2cc(F)c(N3CCNCC3)cc21` [norfloxacin], `CCOC(=O)[C@H](CCc1ccccc1)N[C@H]1CCc2ccccc2N(CC(=O)O)C1=O.Cl` [benazepril hydrochloride] is higher in mean motility score: 1950 for the first, 2030 for the second.

Going from `C#C[C@]1(O)CC[C@H]2[C@@H]3CCC4=CC(=O)CC[C@@H]4[C@H]3CC[C@@]21CC` [levonorgestrel] to `C[C@H](CS)C(=O)N1CCC[C@H]1C(=O)O` [captopril], the mean motility score falls from 3390 to 3330.

First: Cc1cccc(N(C)C(=S)Oc2ccc3ccccc3c2)c1 [tolnaftate]
Second: CNCC[C@H](Oc1cccc2ccccc12)c1cccs1.Cl [duloxetine hydrochloride]
The mean motility score of the first is higher: 2620 for the first, 2.67 for the second.

Going from `CC(C)(Oc1ccc(C2CC2(Cl)Cl)cc1)C(=O)O` (stereo not given) [ciprofibrate] to `COc1ccc2cccc(CCNC(C)=O)c2c1` [agomelatine], the mean motility score rises from 2070 to 3270.

First: NS(=O)(=O)c1cc2c(cc1Cl)NC(CSCc1ccccc1)=NS2(=O)=O [benzthiazide]
Second: CN(CCOc1ccc(CC2SC(=O)NC2=O)cc1)c1ccccn1 (stereo not given) [rosiglitazone]
The mean motility score of the first is higher: 3040 for the first, 603 for the second.

Compared with `C#Cc1cccc(Nc2ncnc3cc(OCCOC)c(OCCOC)cc23)c1` [erlotinib], `C[C@@H](c1ncncc1F)[C@](O)(Cn1cncn1)c1ccc(F)cc1F` [voriconazole] is higher in mean motility score: 1720 for the first, 4350 for the second.

Going from `N[C@@H](Cc1cc(I)c(Oc2ccc(O)c(I)c2)c(I)c1)C(=O)O` [liothyronine] to `Cc1[nH]c2ccccc2c1CCNCc1ccc(/C=C/C(=O)NO)cc1` [panobinostat], the mean motility score rises from 1020 to 2620.

First: Cn1cnc([N+](=O)[O-])c1Sc1ncnc2nc[nH]c12 [azathioprine]
Second: COc1cccc2c1C(=O)c1c(O)c3c(c(O)c1C2=O)C[C@@](O)(C(=O)CO)C[C@@H]3O[C@H]1C[C@H](N)[C@H](O)[C@H](C)O1 [doxorubicin]
The mean motility score of the first is higher: 3550 for the first, 2090 for the second.

Going from `CSCC[C@H](N)C(=O)O` [methionine] to `C=CC(N)CCC(=O)O` (stereo not given) [vigabatrin], the mean motility score falls from 3180 to 1690.

Going from `OCC(O)CO` [glycerin] to `CO[C@H]1/C=C/O[C@@]2(C)Oc3c(C)c(O)c4c(O)c(c(/C=N/N5CCN(C)CC5)c(O)c4c3C2=O)NC(=O)/C(C)=C\C=C\[C@H](C)[C@H](O)[C@@H](C)[C@@H](O)[C@@H](C)[C@H](OC(C)=O)[C@@H]1C` [rifampicin], the mean motility score falls from 3460 to 1330.
